Our source for the growth values is PubChem BioAssay (NCI).

Values joined by “and” are separate entries in the source; they are usually repeats but may differ in a detail not shown here. Identical values can stand only once. This is part of a sample that, as a whole, favours compounds with a hit. Of some 83,000 tested, about 20% had one in any assay.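 For each line, cells grew in 96-well plates with the test compound present at a single concentration for 48 hours.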 Active and inactive are the calls of the source. The calls were made as follows: active = growth percent below 10; inactive = the rest.

The assay has as its system MDA-MB-468 breast. Put plainly: NCI-60 one-dose screen, 48 h (100 = growth as untreated, 0 = no growth, -100 = all killed). As to conditions: 10 µM unless noted.
Consider `O=CN1N=C(c2ccc3c(c2)OCO3)CC1c1sc(N(CCCl)CCCl)nc1Cl` (centres undefined), for which the growth was 90.9% (inactive).

Regarding `Cc1cc(C(C)(C)c2ccc(O)c(C)c2)ccc1O`, the growth is 87.8% (inactive).

In the case of `Nc1cc2nc3ccccc3nc2cc1N`, the growth was -11.9% (active).

For the compound `CC(=O)Nc1nc2c(s1)C1=CC[C@H]3[C@@H]4CC[C@H](OC(C)=O)[C@@]4(C)CC[C@@H]3[C@@]1(C)CC2`, the growth is 55.7% (inactive).

Regarding `C1CNC2CCCC2C1` (centres undefined), the growth was 97.4% (inactive).

As to `ClCc1ccc2ccccc2n1`, the growth is 84.1% (inactive).

`COc1cc[c]([Hg][Cl])cc1`: the growth was -62.8% (active).

In the case of `COc1ccc(S(=O)(=O)Nc2c(/C=C\c3cc(OC)c(OC)c(OC)c3)ccc(OC)c2O)cc1OC`, the growth was 14.1% (inactive).

Regarding `COc1cc(C=C2c3ccccc3C(=O)c3ccccc32)ccc1OCCCCOc1cc2c(cc1OC)C(=O)N1CCCC1C=N2` (centres undefined), the growth was -75.4% (active).

Consider `C=CCOC(=O)C(Br)CC` (centres undefined), for which the growth was 98% (inactive).

For `COc1ccc2c(c1)c(-c1nc(-c3cn(C)c4ncccc34)cs1)cn2CCN1CCOCC1`, the growth was 45.8% (inactive).

Turning to `COc1ccc(OC)c(/C=C/[N+](=O)[O-])c1`, the growth was -59.3% (active).

With `COc1ccc(NC([Se])=NC23CC4CC(CC(C4)C2)C3)cc1`, the growth is -15.6% (active).

Regarding `CC(=O)OCC1O[C@@H]([S-])C(OC(C)=O)[C@H](OC(C)=O)[C@@H]1OC(C)=O.[Au+].c1ccc(CN2[CH-]N(Cc3ccccc3)C(c3ccccc3)=C2c2ccccc2)cc1`, the growth is -61.7% (active).

As for `CCCCCCCCCCCCCC[P+](CCCCCC)(CCCCCC)CCCCCC`, the growth was -88.3% (active).

Regarding `CC[C@]12C=CCN3CC[C@@]4(c5ccc(OC)cc5N(C)[C@H]4[C@@](O)(C(=O)OC)[C@@H]1OC(=O)CCCN1CCN(CCCC(=O)O[C@@H]4[C@]5(CC)C=CCN6CC[C@@]7(c8ccc(OC)cc8N(C)[C@H]7[C@@]4(O)C(=O)OC)[C@@H]65)CC1)[C@@H]32`, the growth is -88.4% (active).

Consider `O=[N+]([O-])CC(c1ccccc1Cl)c1c(-c2ccccc2)[nH]c2ccccc12` (centres undefined), for which the growth is 7.39% (active).

As to `CC[C@H](C)[C@H](NC(=O)c1cnccn1)C(=O)N(C)[C@H](C[C@@H](OC(C)=O)c1nc(C(=O)N[C@@H](Cc2ccccc2)C[C@H](C)C(=O)OC)cs1)C(C)C`, the growth is 31.5% (inactive).

Turning to `CCCCN1CCCC[C@@H]1C(=O)N[C@H](C(=O)N(C)[C@H](C[C@@H](OC(C)=O)c1nc(C(=O)NC2CCC(C(=O)OC)CC2)cs1)C(C)C)C(C)C` (some centres undefined), the growth was 17.4% (inactive).

For `C[C@@H]1CC[C@@H]2[C@@H]1[C@H](OC(=O)/C=C/C1CCCCC1)[C@]1(C3CCCCC3)C[C@@H](OC(=O)CO)[C@@]2(C)O1`, the growth was 59.5% (inactive).

Take `O=CC1(c2ccccc2)CCN(Cc2ccccc2)CC1`: the growth was 103% (inactive).

As for `O=c1cc[nH]c(=O)o1`, the growth is 105% (inactive).

For `CCCCCCCC[N+](C)(CCCCCCCC)CCCCCCCC`, the growth is -90.1% (active).

For the compound `COc1ccc2c(c1)c(-c1nc(-c3cn(C)c4ncccc34)cs1)cn2CCCCN1CCCCC1`, the growth is -2.69% (active).

As to `C/C(=C\c1ccn(-c2ccc(N)c(F)c2)n1)[C@@H]1C[C@@H]2O[C@]2(C)CCC[C@H](C)[C@H](O)[C@@H](C)C(=O)C(C)(C)[C@@H](O)CC(=O)O1`, the growth was 10.5% (inactive).

In the case of `CC1=C2[C@H]3OC(=O)[C@@H](C)[C@@H]3CC[C@@]2(C)C=CC1=O`, the growth was 93.4% (inactive).

In the case of `Oc1ccccc1-c1ccccc1`, the growth was 105% (inactive) and 103% (inactive).

As to `C=C1C(=O)O[C@H]2[C@H]1CC/C(COC(=O)C(=O)c1cn(Cc3ccccc3)c3ccccc13)=C\CC[C@@]1(C)O[C@@H]21`, the growth is -60.5% (active).

As for `C/C(=C\c1cc(C(F)(F)F)n(-c2ccc(N)cc2)n1)[C@@H]1C[C@@H]2O[C@]2(C)CCC[C@H](C)[C@H](O)[C@@H](C)C(=O)C(C)(C)[C@@H](O)CC(=O)O1`, the growth is -16.6% (active).

For `C/C(=N/OC(=O)N(C)C)c1ccc(Cl)c(Cl)c1`, the growth is 120% (inactive).

`Brc1ccc2c(c1)c(-c1nc(-c3c[nH]c4ncccc34)cs1)cn2CCN1CCOCC1`: the growth is 34.2% (inactive).

As for `c1cnc2[nH]cc(-c3csc(-c4cn(CCCCN5CCCCC5)c5ccccc45)n3)c2c1`, the growth is 98.6% (inactive).

For `O=C/C=C/c1ccco1`, the growth was 106% (inactive).

Consider `C/C=C(/C)C(=O)O[C@H]1CC[C@@]2(C)[C@@H]3CC[C@H]4[C@]5(O)C[C@H](O)[C@@]6(O)[C@@H](CN7C[C@@H](C)CC[C@H]7[C@@]6(C)O)[C@]5(O)C[C@@]42O[C@@]13O`, for which the growth is 106% (inactive).
